AmpC inh detg: qHTS Inhibitors of AmpC Beta-Lactamase (assay with detergent); AmpC hydrolysis of nitrocefin, absorbance 480 nm, 0.01% Triton; P00811; Potency, µM (doses to about 114 µM), inactives show at the top dose activity change, negative = inhibition, usual class: inhibitors; hit rate 0.041% among 370,000;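 also: 0% = no-compound wells and -100% = no-enzyme wells; nearly all actives have a fitted effect of over 25% in size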
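AmpC (5.3 nM in the dispensed reagent) in 20 mM phosphate pH 7.0 with 0.01% (detergent screen) or 0.0001% Triton X-100 was preincubated with compounds for 15 min at room temperature. Nitrocefin was then added from an 800 uM solution, and hydrolysis was followed at 480 nm.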
AmpC inh no detg: qHTS Inhibitors of AmpC Beta-Lactamase (assay without detergent) | P00811 | AmpC nitrocefin hydrolysis, absorbance 480 nm, 0.0001% Triton | Potency, µM (titrated, usually from 57.1 µM), for inactives: top-dose activity change, negative = inhibition, usual class: inhibitors | hit rate 0.52% among 330,000;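 also: plate controls were no compound for no effect and no enzyme for full effect; nearly all actives have a fitted effect of over 20% in size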
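AmpC (5.3 nM in the dispensed reagent) in 20 mM phosphate pH 7.0 with 0.01% (detergent screen) or 0.0001% Triton X-100 was preincubated with compounds for 15 min at room temperature. Nitrocefin was then added from an 800 uM solution, and hydrolysis was followed at 480 nm.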
SARS PLpro yeast: qHTS of Yeast-based Assay for SARS-CoV PLP; S. cerevisiae expressing SARS-CoV PLpro, growth rescue; Potency, µM (titrated, usually from 32.9 µM), inactives show top-dose activity, positive = growth rescue, usual class: activators; hit rate 0.19% among 330,000; calls by dose curve; also: 0% is about no effect; nearly all actives have a fitted effect of over 55% in size
Giardia FBPA inh-1: qHTS Assay for Inhibitors of Fructose-1,6-bisphosphate Aldolase from Giardia Lamblia. purified Giardia FBPA. A8B2U2. hit rate 0.71% among 290,000. Potency, µM (titrated, usually from 59.6 µM), for inactives: top-dose activity, negative = inhibition, hits mostly inhibitors. AID 2451, 2010; also: % is scaled to controls: 0 for no effect and ±100 for the full control effect; nearly all actives have a fitted effect of over 55% in size
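40 nM FBPA preincubated 10 min at RT with compound (up to 57.5 uM final), then substrate plus GAPDH/TPI/NAD/arsenate coupling and diaphorase/resazurin added. Fluorescence read after 20 min at RT, 525/598 nm.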
Giardia growth: qHTS Assay for Inhibitors of Fructose-1,6-bisphosphate Aldolase from Giardia Lamblia: Giardia lamblia growth inhibition | shares compounds with Giardia FBPA inh-1 | Giardia lamblia trophozoite growth inhibition | Potency, µM (highest dose often 57.5 µM), for inactives: at the top dose activity change, negative = inhibition, most hits filed as inhibitors | hit rate 5% among 1,500;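 also: trophozoites exposed to compound for 48 h at 37 °C; % is scaled to controls: 0 for no effect and ±100 for the full control effect; nearly all actives have a fitted effect of over 70% in size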
Mammal cell tox: qHTS Assay for Inhibitors of Fructose-1,6-bisphosphate Aldolase from Giardia Lamblia: Mammalian cellular toxicity; shares compounds with Giardia FBPA inh-1; mammalian cell viability counter-screen, qHTS; Potency, µM (highest dose often 57.5 µM), without a hit: at the top dose viability change, negative = toxicity, usual class: inhibitors; hit rate 4% among 1,500;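 also: Chinese hamster ovary cells used as mammalian cytotoxicity surrogate; viability measured as cellular ATP by luminescence; compound exposure lasted 48 h before reading; % is scaled to controls: 0 for no effect and ±100 for the full control effect; nearly all actives have a fitted effect of over 60% in size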
Giardia FBPA inh-2: qHTS Assay for Inhibitors of Fructose-1,6-bisphosphate Aldolase from Giardia Lamblia: Primary screen confirmation | shares compounds with Giardia FBPA inh-1 | purified Giardia aldolase enzyme activity, qHTS | Potency, µM (series often up to 57.5 µM), for the others: top-dose activity change, negative = inhibition, most hits filed as inhibitors | hit rate 5% among 1,500 | AID 2787, 2010; also: % is scaled to controls: 0 for no effect and ±100 for the full control effect; nearly all actives have a fitted effect of over 45% in size
Rabbit aldolase: qHTS Assay for Inhibitors of Fructose-1,6-bisphosphate Aldolase from Giardia Lamblia: Rabbit FBPA Selectivity; hit rate 4% among 1,500; Potency, µM (series often up to 57.5 µM), for inactives: top-dose activity, negative = inhibition, most hits filed as inhibitors; shares compounds with Giardia FBPA inh-1; Rabbit muscle FBPA enzyme inhibition, selectivity counter-screen; also: % is scaled to controls: 0 for no effect and ±100 for the full control effect; nearly all actives have a fitted effect of over 60% in size
Target sequence (P00883 whole entry, looked up): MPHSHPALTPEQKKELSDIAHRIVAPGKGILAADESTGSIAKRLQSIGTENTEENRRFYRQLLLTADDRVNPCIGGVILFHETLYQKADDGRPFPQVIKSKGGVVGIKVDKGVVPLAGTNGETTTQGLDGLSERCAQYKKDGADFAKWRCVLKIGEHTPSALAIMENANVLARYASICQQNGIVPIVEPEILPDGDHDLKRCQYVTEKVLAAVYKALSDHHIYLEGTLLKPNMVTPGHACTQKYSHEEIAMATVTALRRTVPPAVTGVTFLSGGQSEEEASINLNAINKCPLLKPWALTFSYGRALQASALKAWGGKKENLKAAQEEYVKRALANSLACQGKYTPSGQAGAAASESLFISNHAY
GAPDH counter: qHTS Assay for Inhibitors of Fructose-1,6-bisphosphate Aldolase from Giardia Lamblia: Coupling assay counterscreen confirmation | shares compounds with Giardia FBPA inh-1 | GAPDH coupling enzyme counterscreen, biochemical, qHTS | Potency, µM (doses to about 57.5 µM), without a hit: at the highest dose activity change, negative = inhibition, usual class: inhibitors | hit rate 6% among 1,500; also: % is scaled to controls: 0 for no effect and ±100 for the full control effect; nearly all actives have a fitted effect of over 55% in size
* = called active by the depositor; ? = inconclusive; / = no result shown; [ ] = another dose, or the depositor's remark. The list is not random: actives were taken first. Their share in the collection is about 1.1%. Unless noted, calls follow the shape of the dose curve; as a rule, active = well fitted curve in the direction sought with a large enough effect; inconclusive = small, poorly fitted or top-dose-only effect, or another doubt; inactive = no such curve, though single readings can be large; an effect the other way counts as inactive or inconclusive. Potency is read from the fitted curve at half-maximal effect.

SMILES	AmpC inh detg	AmpC inh no detg	SARS PLpro yeast	Giardia FBPA inh-1	Giardia growth	Mammal cell tox	Giardia FBPA inh-2	Rabbit aldolase	GAPDH counter
CC1=NN(C(N)=S)C(C)(C)C1	-6%	0%	0%	11µM*	-13%	17%	2%	10%	9%
COc1ccc(CNc2ncc(-c3ccccc3)n2C)cc1	-14%	-14%	-3%	18µM*	-18%	25%	1%	1%	9%
CCCn1c(C(C)NS(=O)(=O)c2ccccc2)n[nH]c1=S (configuration not stated)	2%	-16%	-3%	10µM*	73%	12%	-1%	-1%	6%
CCCCCCN1N=C(C)C(C(=O)c2ccc(Cl)cc2)C1=O (configuration not stated)	?	-26%	23%	8%	/	/	/	/	/
N#C/C(=C(/O)COC(=O)c1cccnc1Cl)c1nc2ccccc2[nH]1	0%	-39%	0%	18µM*	20%	-4%	-16%	-13%	-14%
O=S(=O)(NNc1nccc(C(F)(F)F)n1)c1cccc(Cl)c1Cl	-4%	-13%	1%	16µM*	23%	-2%	?	?	?
NC1(C(=O)O)CCC1	/	/	/	-5%	/	/	/	/	/
CCCCc1cc2c(cn1)=C(OC(=O)c1ccc(Cl)nc1)C(C)(OC(=O)CC)C(=O)C=2 (configuration not stated)	/	/	/	-2%[12.9 µM]	/	/	/	/	/
CCN1CCc2c(sc(NC(=O)Cc3ccccc3)c2C(=O)OC)C1	-3%	-1%	-4%	14µM*	5%[10.4 µM]	4%	9%	12%	16%
COc1ccc(/C=C2\CCc3c2nc2ccccc2c3C(=O)O)cc1OC	-15%	-19%	0%	-16%	/	/	/	/	/
COc1cc(OC)c(C2CC(=O)N3CN(C)CSC3=C2C#N)cc1OC (configuration not stated)	?	-18%	0%	0.56µM*	6%[38.3 µM]	-11%	?	-27%	?
CCOC(=O)c1c(N2CCN(c3ccccc3)CC2)cc(C)nc1C	?	42%	-3%	14µM*	?	5%	1%	8%	-9%
CN(C)S(=O)(=O)c1ccc(C(=O)Nc2nnc(-c3cccs3)o2)cc1	-7%	-16%	-1%	18µM*	14µM*	-16%	-6%	-6%	-12%
CNC(=O)c1ccsc1NC(=O)c1ccc(S(=O)(=O)N2CCCc3ccccc32)cc1	0%	-14%	-29%	-6%	/	/	/	/	/
O=C(CSc1n[nH]c(-c2ccncc2)n1)c1cccc([N+](=O)[O-])c1	1%	-35%	0%	-7%	/	/	/	/	/
COc1cccc(CNC(=O)C2CCCN(S(=O)(=O)c3ccc4c(ccn4C)c3)C2)c1OC (configuration not stated)	19%	/	/	/	/	/	/	/	/
Cc1cccc(C(=O)Nc2nnc(C3=COCCO3)o2)c1	7%	-12%	0%	18µM*	?	-1%	-4%	-5%	0%
